In PubChem BioAssay (Tox21):
Values joined by “and” are separate entries in the source; they are usually repeats but may differ in a detail not shown here. Equal entries are not always repeated. Records with an inconclusive call do not appear. Where a call stands in place of a potency, no number is given. A structure can be active in one record and inactive in another. Active and inactive are the calls of the source. Unless noted, calls follow the shape of the dose curve; as a rule, active = well fitted curve in the direction sought with a large enough effect in the repeat runs; inconclusive = weak or mixed curves; inactive = no such curve, though single readings can be large; an effect the other way counts as inactive or inconclusive.

How the values were obtained:
[1] = qHTS assay to identify aromatase inhibitors - cell viability counter screen (AID 743084);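 also: cells stimulated with testosterone during compound exposure; nearly all actives have a fitted effect of over 55% in size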; also: potency is read from the fitted curve at half-maximal effect
[2] = target: Aryl hydrocarbon receptor (Homo sapiens) (UniProt P35869); experiment: qHTS assay to identify small molecule that activate the aryl hydrocarbon receptor (AhR) signaling pathway (AID 743085); also: nearly all actives have a fitted effect of over 15% in size; also: potency is read from the fitted curve at half-maximal effect;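 as to activation: HG2L7.5c1 human HepG2 liver cells with stably integrated DRE-driven firefly reporter; series mostly up to about 70 µM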
Sequence of Aryl hydrocarbon receptor (Homo sapiens) (P35869 whole entry, looked up): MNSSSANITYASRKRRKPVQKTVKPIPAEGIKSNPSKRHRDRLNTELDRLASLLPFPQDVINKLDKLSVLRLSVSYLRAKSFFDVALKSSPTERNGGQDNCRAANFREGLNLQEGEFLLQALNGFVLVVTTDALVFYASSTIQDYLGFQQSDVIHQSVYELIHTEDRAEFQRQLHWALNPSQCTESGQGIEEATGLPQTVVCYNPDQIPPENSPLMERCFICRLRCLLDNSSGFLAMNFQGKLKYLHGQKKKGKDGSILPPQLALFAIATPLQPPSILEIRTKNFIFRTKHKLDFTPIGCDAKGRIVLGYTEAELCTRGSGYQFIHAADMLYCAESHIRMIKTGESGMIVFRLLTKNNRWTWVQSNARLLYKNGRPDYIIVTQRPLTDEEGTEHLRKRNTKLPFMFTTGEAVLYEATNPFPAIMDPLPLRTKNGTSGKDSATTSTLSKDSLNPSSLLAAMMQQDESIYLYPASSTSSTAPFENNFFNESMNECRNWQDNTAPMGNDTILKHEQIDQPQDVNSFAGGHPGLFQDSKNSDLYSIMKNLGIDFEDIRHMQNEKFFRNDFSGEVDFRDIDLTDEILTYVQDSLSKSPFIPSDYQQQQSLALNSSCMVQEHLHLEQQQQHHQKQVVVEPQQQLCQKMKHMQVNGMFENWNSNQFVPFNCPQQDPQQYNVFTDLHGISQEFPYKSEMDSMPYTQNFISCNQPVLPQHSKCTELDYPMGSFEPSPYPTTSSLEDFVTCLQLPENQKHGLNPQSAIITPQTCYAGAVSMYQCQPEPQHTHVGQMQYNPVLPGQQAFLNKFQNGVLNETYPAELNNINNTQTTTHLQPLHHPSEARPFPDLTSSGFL
Summary of the method: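 A multiplexed format paired cell viability (CellTiter-Fluor fluorescence) with AhR-dependent luciferase output (ONE-Glo luminescence) in the same wells of HepG2 DRE-luc cells after 24 h compound exposure at 37C.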

[3] = qHTS assay to identify small molecule that activate the aryl hydrocarbon receptor (AhR) signaling pathway - cell viability counter screen (AID 743086);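 also: HepG2 liver cells carrying the AhR DRE luciferase reporter; series mostly up to about 70 µM; nearly all actives have a fitted effect of over 45% in size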
Summary of the method: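 Cytotoxicity counter screen: CellTiter-Fluor signal (30 min, 37 C) in 4000 HepG2 cells/well carrying the DRE-luciferase reporter, following 24 h compound exposure at 37 C.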

[4] = target: Peroxisome proliferator-activated receptor gamma (Homo sapiens) (UniProt P37231); experiment: qHTS assay to identify small molecule agonists of the peroxisome proliferator-activated receptor gamma (PPARg) signaling pathway (AID 743094; active = well fitted activation curve with a large enough effect in the signal ratio in the repeat runs, not every such curve was filed as active; the % refers to the signal ratio)
Sequence of Peroxisome proliferator-activated receptor gamma (Homo sapiens) (P37231 whole entry, looked up): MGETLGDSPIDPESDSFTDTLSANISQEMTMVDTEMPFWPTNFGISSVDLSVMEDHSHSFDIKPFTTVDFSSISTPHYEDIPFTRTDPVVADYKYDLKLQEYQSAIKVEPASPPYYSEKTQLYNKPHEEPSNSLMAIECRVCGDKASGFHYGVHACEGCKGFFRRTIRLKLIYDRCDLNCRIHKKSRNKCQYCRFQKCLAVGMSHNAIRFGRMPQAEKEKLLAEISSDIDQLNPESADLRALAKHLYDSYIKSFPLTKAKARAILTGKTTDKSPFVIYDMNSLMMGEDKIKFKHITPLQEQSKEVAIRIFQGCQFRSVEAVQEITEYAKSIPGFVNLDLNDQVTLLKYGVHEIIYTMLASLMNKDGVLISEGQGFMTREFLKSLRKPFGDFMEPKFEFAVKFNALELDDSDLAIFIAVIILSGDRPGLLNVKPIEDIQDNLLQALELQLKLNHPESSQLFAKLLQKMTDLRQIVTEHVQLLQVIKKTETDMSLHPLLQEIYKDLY
Summary of the method: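 Cells from the PPARg UAS-bla HEK293H line are plated and incubated 5 h at 37C. Compounds in DMSO are pinned in and left 17 h at 37C. LiveBLAzer B/G substrate is then added for 1 h at room temperature before fluorescence is measured.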

[5] = target: Peroxisome proliferator-activated receptor gamma (Homo sapiens) (UniProt P37231); experiment: qHTS assay to identify small molecule antagonists of the peroxisome proliferator-activated receptor gamma (PPARg) signaling pathway (AID 743191; calls by dose curve; also: nearly all actives have a fitted effect of over 30% in size; also: potency is read from the fitted curve at half-maximal effect)
Summary of the method: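 Beta-lactamase reporter under UAS control in HEK293H PPARg-bla cells; compound treatment 17 h at 37C. Read-out: fluorescence intensity after 1 h room-temperature incubation with LiveBLAzer B/G FRET substrate.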

[6] = qHTS assay to identify small molecule antagonists of the peroxisome proliferator-activated receptor gamma (PPARg) signaling pathway - cell viability counter screen (AID 743194); settings: Potency: co-treated with 50 nM rosiglitazone unless noted; also: nearly all actives have a fitted effect of over 55% in size; also: potency is read from the fitted curve at half-maximal effect
Summary of the method: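 Viability was measured as CellTiter-Glo luminescence in GeneBLAzer PPARg UAS-bla HEK293H cells. These cells had been exposed 17 h at 37 C to compounds together with rosiglitazone at 50 nM final, with the beta-lactamase readout taken in the same wells.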

[7] = qHTS assay for small molecule agonists of the antioxidant response element (ARE) signaling pathway (AID 743202; active = well fitted activation curve with a large enough effect in the signal ratio in the repeat runs, not every such curve was filed as active; the % refers to the signal ratio; also: potency is read from the fitted curve at half-maximal effect)
Summary of the method: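 After 16 hours of compound treatment at 37 C, HepG2 cells with a stably integrated ARE-driven beta-lactamase reporter were loaded 2 hours at room temperature with LiveBLAzer B/G FRET substrate and fluorescence intensity measured.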

[8] = qHTS assay for small molecule agonists of the antioxidant response element (ARE) signaling pathway - cell viability counter screen (AID 743203; calls by dose curve; also: nearly all actives have a fitted effect of over 55% in size)
Summary of the method: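 Cytotoxicity was tested in parallel with the ARE reporter screen. ARE-bla HepG2 cells were exposed to compounds for 16 hrs, and viability was taken from CellTiter-Glo luminescence.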

[9] = qHTS assay for small molecule activators of the heat shock response signaling pathway - cell viability counter screen (AID 743209); also: nearly all actives have a fitted effect of over 50% in size; also: potency is read from the fitted curve at half-maximal effect
Summary of the method: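 Cytotoxicity counter screen run in parallel with the HSE beta-lactamase reporter, using the same wells. HeLa HSE-bla cells received compound for 5 h at 37 C; ATP-based CellTiter-Glo luminescence was measured after 30 min at room temperature.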

[10] = qHTS assay for small molecule activators of the heat shock response signaling pathway (AID 743210; active = well fitted activation curve with a large enough effect in the signal ratio in the repeat runs, with a control signal flat, not every such curve was filed as active; the % refers to the signal ratio; also: series mostly up to about 63 µM)
Summary of the method: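 Compound exposure lasted 5 h at 37 C in HeLa cells carrying a heat-shock-element-driven beta-lactamase reporter. Read-out: fluorescence intensity after 2.5 h room-temperature loading with LiveBLAzer B/G FRET substrate.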

SMILES	Potency [1]	Potency [2]	Potency [3]	outcome [4]	Potency [5]	Potency [6]	Potency [7]	Potency [8]	Potency [9]	outcome [10]
O=C(O)CC(O)(CC(=O)O)C(=O)O	inactive	inactive	inactive	inactive	inactive	inactive	inactive	inactive	inactive	inactive
Nc1ccc(-c2ccc(N)c(Cl)c2)cc1Cl	inactive	7.74 µM (active) and 6.4 µM (active) and 19.3 µM (active)	inactive	inactive	inactive and 49 µM (active)	inactive	1.38 µM (active) and 2.02 µM (active) and 1.72 µM (active)	inactive	inactive	
CC(Cl)(Cl)C(=O)O	inactive	inactive	inactive	inactive	inactive	inactive	inactive	inactive	inactive	inactive
Cc1cc(Cl)ccc1OCC(=O)O	inactive	inactive	inactive	inactive	inactive	inactive	inactive	inactive	inactive	inactive
CCCC[N+]1(C)CCCCC1	inactive	inactive	inactive			inactive	inactive	inactive	inactive	
O=P1(N(CCCl)CCCl)NCCCO1 (stereo not drawn)	inactive	inactive	inactive	inactive	inactive	inactive	inactive	inactive	inactive	
O=c1[nH]c(=O)n(Cl)c(=O)n1Cl	inactive	inactive	inactive	inactive	inactive	inactive	inactive	inactive	inactive	
O=c1nc(O)n(Cl)c(=O)n1Cl	inactive	inactive	inactive	inactive	inactive	inactive	inactive	inactive	inactive	
CCOP(=S)(OCC)Oc1ccc2c(C)c(Cl)c(=O)oc2c1	inactive	596 nM (active) and 98 nM (active)	inactive	inactive		inactive	inactive	inactive	inactive	inactive
Oc1ccccc1-c1ccccc1	inactive	inactive and 24.9 µM (active)	inactive	inactive	inactive	inactive	55.8 µM (active)	inactive	inactive	
OCCOc1ccccc1	inactive	inactive	inactive	inactive	inactive	inactive	inactive	inactive	inactive	inactive
CCCC[n+]1ccccc1	inactive	inactive	inactive			inactive	inactive	inactive	inactive	
CCCCCCCCCCn1cc[n+](C)c1	24.6 µM (active) and inactive	inactive	inactive	inactive	inactive	22.1 µM [setting not given] (active) and 24.6 µM [setting not given] (active) and 4.89 µM [setting not given] (active)	2.19 µM (active) and 4.85 µM (active) and 2.16 µM (active)	inactive	39.3 µM (active)	inactive
O=[N+]([O-])c1ccccc1O	inactive	inactive	inactive	inactive	inactive	inactive	inactive	inactive	inactive	inactive
CNC	inactive	inactive	inactive	inactive	inactive	inactive	inactive	inactive	inactive	inactive
CCNc1nc(Cl)nc(NCC)n1	inactive	inactive	inactive	inactive	inactive	inactive	inactive	inactive	inactive	inactive
C[C@]12CCC(=O)C=C1CC[C@@H]1[C@@H]2CC[C@]2(C)C(=O)CC[C@@H]12	inactive	inactive	inactive	inactive		inactive		inactive	inactive	inactive
O=[N+]([O-])O	inactive	inactive	inactive			inactive	inactive	inactive	inactive	
O=C(O)C(Cl)Cl	inactive	inactive	inactive	inactive	inactive	inactive	inactive	inactive	inactive	inactive
COCC(=O)N(c1c(C)cccc1C)C(C)C(=O)OC (stereo not drawn)	inactive	inactive	inactive	inactive	inactive	inactive	inactive	inactive	inactive	inactive
COP(=O)(OC)OC=C(Cl)Cl	inactive	inactive	inactive	inactive		inactive	inactive	inactive	inactive	
Nc1ccc(-c2ccc(N)cc2)cc1	inactive	9.58 µM (active) and inactive and 61.1 µM (active)	inactive	inactive	inactive	inactive	inactive	inactive	inactive	inactive
CC(=O)O	inactive	inactive	inactive			inactive	inactive	inactive	inactive	
COc1ccc(N)cc1	inactive	60.1 µM (active) and inactive and 30.6 µM (active)	inactive	inactive		inactive	inactive	inactive	inactive	inactive
C[N+](C)(C)Cc1ccccc1	inactive	inactive	inactive	inactive		inactive	inactive	inactive	inactive	
CN(C)[C@@H]1C(=O)C(C(N)=O)=C(O)[C@@]2(O)C(=O)C3=C(O)c4c(O)cccc4[C@@](C)(O)[C@H]3[C@H](O)[C@@H]12	inactive	inactive	inactive	inactive	inactive	inactive	inactive	inactive	inactive	
CCn1cc[n+](C)c1C	inactive	inactive	inactive	inactive	inactive	inactive		inactive	inactive	inactive
Nc1ccc(Cl)cc1	inactive	24.3 µM (active) and 30.6 µM (active) and 24.8 µM (active)	inactive	inactive	0.0871 µM (active)	inactive	inactive	inactive	inactive	inactive
C1CCC(NC2CCCCC2)CC1	inactive	inactive	inactive	inactive	inactive	inactive	inactive	inactive	inactive	inactive
